Drawing on PubChem BioAssay AID1259240 (Keith Lab, Institute of Cancer Science, University of …, 2017), this text covers fold change and outcome for 23 compounds.

Unmarked numbers belong to inactive results. Calls of active or inactive are those of the source. No stated cut-off is given here; in the data, active means fold change mostly below about -2 (no sharp cut-off); inactive means mostly above about -1.8.

This test in a line: TERT promoter activity modulators, primary screen, cell-based, luciferase reporter, human (AID 1259240). As to conditions: A2780 TERT promoter luciferase reporter, 16 h; at 20 µM, fold versus average of vehicle-only wells.
Consider `O=C(CSc1ncnc2ccccc12)NC1CCCCC1`, for which the fold change is 1.03.

As for `CCOC(=O)CCCSc1nc2sc(C)c(C)c2c(=O)[nH]1`, the fold change is -3.49 (active). Same read-out and setting: the result for `Cc1ccc(CN2C(=O)/C(=C/c3c(NCCO)nc4ccc(C)cn4c3=O)SC2=S)cc1` reads -1.97; that for `Cn1c(=O)c2c(SCC(=O)Nc3ccc([N+](=O)[O-])cc3)nc(-c3ccc(F)cc3)nc2n(C)c1=O`, 1.08. `CC(C)C(NS(=O)(=O)c1cccc2nsnc12)C(=O)N1CCCCC1` (stereo not drawn): the fold change was 1.43. Same read-out and setting: the result for `Clc1ccc(CNc2ccc3nncn3n2)cc1` reads -1.3; that for `Cc1cc(C)c(Cn2c3ccccc3c3cnn(CC(=O)NCC4CCCO4)c(=O)c32)c(C)c1` (stereo not drawn), -1.24. `O=c1/c(=C/c2c(F)cccc2Cl)sc2nc(-c3ccco3)nn12`: the fold change is 1.03.

Turning to `Cc1ccc(-c2cc(C(F)F)n3ncc(C(=O)Nc4cccnc4Cl)c3n2)cc1`, the fold change is -1.66. Same read-out and setting: next, `CCOC(=O)CSc1nc(SCC(=O)OCC)c2c3c([nH]c2n1)CCCC3`: 1.35.

Take `Cc1ccccc1Nc1c(-c2ccccc2O)nc2cnccn12`: the call was active. Same read-out and setting: the result for `C1=C(c2cccnc2)Nc2nc3ccccc3n2C1c1cccs1` (stereo not drawn) reads “inactive”. In the case of `FC(F)(F)c1cccc(N2CCN(c3ccc4nncn4n3)CC2)c1`, the fold change was -1.15.

On to `COc1cc2[nH]c(C)cc(=O)c2cc1OC`, for which the fold change was 1.12. The same measure, in the same setting: next, `Cc1cc(NC(=O)CSCc2nc(-c3cccc(Cl)c3)oc2C)no1`: 1.06. For the compound `CCN(CCO)CCNc1cc(N2CCCC(C)C2)c2noc3c2c1C(=O)c1ccccc1-3` (stereo not drawn), the fold change was -6.87 (active). Same read-out and setting: next, `CCCN(CCC)C(=O)C1CCCN(S(=O)(=O)c2ccc3c(c2)oc(=O)n3C)C1` (stereo not drawn): 1.49; `COc1ccc(NC(=O)CSc2nc(-c3ccco3)cc(C(F)(F)F)n2)c(OC)c1`: -1.96. With `Cc1ccccc1-n1cnc2c(sc3nc(N4CCOCC4)c4c(c32)CC(C)(C)OC4)c1=O`, the fold change is -1.84.

For the compound `O=C(Nc1ccc(S(=O)(=O)N2CCCC2)cc1)C1c2ccccc2Oc2ccccc21`, the fold change is -1.83. The same measure, in the same setting: next, `CCOC(=O)Cn1c(=O)oc2cc(S(=O)(=O)NC3CCCC(C)C3C)ccc21` (stereo not drawn): 1.21. The same measure, in the same setting: next, `CCN(CC)CCNc1nc2c(c(=O)[nH]c(=O)n2C)n1CCCc1ccccc1`: -2.06 (active); `CCOC(=O)c1ccc(-c2c(C(F)(F)F)oc3cc(O)c(CC)cc3c2=O)o1`: -2.58 (active).
